A selection: hits, their analogues and other compounds. The true share with any hit is near 2.6%.
Cruzain inh noDet = blocks cruzain activity in detergent-free assay; actives 2.3% (n = 200,000); Potency, µM, inactives show max response, negative = inhibition, most hits filed as inhibitors; purified cruzain, Z-FR-AMC fluorescence, no detergent; P25779;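 further: plate controls were enzyme without inhibitor for no effect and buffer without enzyme for full effect; nearly all actives have a fitted effect of over 40% in size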
Target sequence (P25779 123-467 limits assumed): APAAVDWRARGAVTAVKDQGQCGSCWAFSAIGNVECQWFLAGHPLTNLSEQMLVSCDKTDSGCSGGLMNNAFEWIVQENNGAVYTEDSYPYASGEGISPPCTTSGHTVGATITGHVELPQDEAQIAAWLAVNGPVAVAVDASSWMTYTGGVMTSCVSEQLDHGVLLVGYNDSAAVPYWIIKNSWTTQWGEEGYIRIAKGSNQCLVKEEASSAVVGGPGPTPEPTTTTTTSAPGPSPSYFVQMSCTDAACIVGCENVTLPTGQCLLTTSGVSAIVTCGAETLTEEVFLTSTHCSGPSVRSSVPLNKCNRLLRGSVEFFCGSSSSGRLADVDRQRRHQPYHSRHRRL
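Detergent-free condition (0.00005% Triton X-100) in acetate buffer pH 5.5 with DTT. 1.5 nM enzyme and compound were pre-mixed 15 min, then 2 uM Z-FR-AMC substrate added; reaction progress from fluorescence change between first and third reads (60 s).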
Cruzain inh Det = inhibitors of Trypanosoma cruzi cruzain with detergent. purified cruzain, Z-FR-AMC fluorescence, 0.01% Triton. Potency, µM, for inactives: max response, negative = inhibition, hits mostly inhibitors. actives 0.43% (n = 200,000). AID 1478;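 further: plate controls were neutral wells for no effect and buffer without enzyme for full effect; nearly all actives have a fitted effect of over 40% in size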
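Compounds were screened in titration against cruzain (1.5 nM) with 0.01% Triton X-100 to counter colloidal aggregation. Activity was the AMC fluorescence increase over 60 s after adding 2 uM Z-FR-AMC at pH 5.5.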
Starred values were filed as active, the others as inactive; ? = inconclusive. The call rests on the fitted dose curve; in most records, active means well fitted curve in the direction sought with a large enough effect; inconclusive means small, poorly fitted or top-dose-only effect, or another doubt; inactive means no such curve, though single readings can be large; an effect the other way counts as inactive or inconclusive. Potency means the concentration at half of the fitted maximal effect.

SMILES | Cruzain inh noDet | Cruzain inh Det
Cc1nc(NC(=O)/C=C/c2ccccc2)sc1C(=O)Nc1ccccc1Cl | 10µM* | -3.5%
CC[C@@H]1C(c2cccc(Cl)c2)=NN(c2ccccc2)[C@H]1C(=O)N1CCOC1=O | -29.9% | -0.7%
COc1ccc(-c2cc(C(=O)Oc3ccccc3)c3cc(C)ccc3n2)cc1 | 5.2% | -1.6%
COc1ccccc1NC(=O)CCC(=O)c1ccc(-c2ccccc2)cc1 | -3.5% | -6.6%
O=C(N[C@@H](c1ccccc1)[C@@H]1C[C@H]1C(=O)NCc1ccccc1)OCc1ccccc1 | -17.9% | 4.9%
Cc1ccc(-c2nn3c(C)nnc3c3ccccc23)cc1S(=O)(=O)NCC(C)O (configuration not stated) | -3.7% | 1.3%
Cc1ccc(-n2nc3ccc(NC(=O)c4ccc5c(c4)OCO5)cc3n2)cc1 | -6.2% | -0.7%
COc1ccc(/C=C(/CC(=O)NCc2ccc(Cl)cc2)c2nc3ccccc3s2)cc1 | 31.6µM* | -6.3%
O=C(NCc1ccc(Cl)cc1)c1cc2ccc3cccnc3c2[nH]1 | 25.1µM* | -6.2%
COc1cc2c(cc1NC(=O)CN1CCN(S(=O)(=O)c3ccc(C)cc3)CC1)oc1ccccc12 | 7.94µM* | 0.3%
CC(=O)OC1CC2C(C)(C)C(O)CC[C@@]2(C)C2CC[C@@]3(C)C(c4ccoc4)OC(=O)C4O[C@@]43[C@]12C (some centres not stated) | ? | -4.3%
Cc1ccccc1CN1c2ccccc2-c2nc(SCC(=O)NCc3ccccc3)ncc2S1(=O)=O | -5.7% | 2.3%
CCCC1c2c(ccc3ccccc23)Oc2ccc3ccccc3c21 | ? | 16.9%
O=C1NC(=O)c2cc(Nc3ccc(F)cc3)c(Nc3ccc(F)cc3)cc21 | -8.7% | -0.6%
C[C@@H](N)/C(N)=N/O | 0.5% | 1.6%
CCN(C(=O)Cn1cnc2onc(-c3ccc(F)cc3)c2c1=O)c1ccc(OC)cc1 | ? | -10.0%
CC1=CC2=NC(=O)/C(=C\c3cccn3CCOc3ccc(C)c(C)c3)C(=N)N2O1 | 1.8% | -6.0%
Cc1c(Cl)cccc1Nc1sc(C(=O)c2ccccc2)c(N)c1S(=O)(=O)c1ccccc1 | ? | -4.7%
N#Cc1c(NC(=O)CSc2nc(-c3ccccc3)cc(C(F)(F)F)n2)sc2c1CCC2 | ? | -9.0%
COc1cc2c(cc1NC(=O)C(C)N1CCN(S(=O)(=O)c3ccccc3[N+](=O)[O-])CC1)oc1ccccc12 (configuration not stated) | 0.794µM* | 2.6%
CC1CC1C(=O)OCc1cc(=O)n2cc(Br)ccc2n1 (configuration not stated) | -3.1% | 0.8%
Cc1ccc(S(=O)(=O)NNC(=S)NC(=O)c2ccc([N+](=O)[O-])cc2)cc1 | 3.98µM* | ?
CCOC(=O)N1CCc2c(sc3c2c(=O)n(Cc2ccccc2)c(=O)n3CC(=O)Nc2ccc(C)cc2C)C1 | 1.0% | -0.4%
O=C(Cn1nnc(-c2ccccc2)n1)NCc1ccco1 | -1.0% | 1.3%
COc1cccc([C@@H]2Nc3ccc(C(=O)O)cc3[C@@H]3C=CC[C@@H]32)c1OC | -20.6% | -5.4%
SMILES | Cruzain inh noDet | Cruzain inh Det
Cc1c(C)n(Cc2ccc(F)cc2)c2ccc(C(=O)NCc3ccco3)cc12 | 6.7% | -4.0%
COc1ccc(N2C(=O)CSC23CCC(C(C)(C)C)CC3)cc1 (configuration not stated) | ? | -8.0%
COc1cccc(CNC(=O)N2CCc3c(sc4c3CCCC4)C2c2ccc(F)cc2)c1 (configuration not stated) | 6.31µM* | -2.2%
COc1cc2c(cc1NC(=O)CSCC(=O)O)oc1ccccc12 | -18.5% | -4.6%
CCOC(=O)c1sc2ccccc2c1S(=O)(=O)N1CCN(c2ccccc2)CC1 | 31.6µM* | -4.3%
c1coc(-c2nc3ccccc3nc2-c2ccco2)c1 | 12.6µM* | 14.1µM*
CC1=C(C(=O)Nc2ccc(Cl)cc2)C(c2ccccc2C)n2ncc(C(=O)Nc3ccc(C)cc3)c2N1 (configuration not stated) | 31.6µM* | -4.3%
COc1ccc2[nH]c3c(c2c1)CCN=C3C | 12.6µM* | -11.8%
COc1cc(OC)c(NC(=O)CCn2cnc3onc(-c4ccc(F)cc4)c3c2=O)cc1Cl | 2.0% | -3.5%
CCN(CC)C(=O)C(C)N(C#N)c1nc(SC)nc(N(C)C)n1 (configuration not stated) | 3.1% | 0.0%
CN(C)C(=O)CSc1nnc([C@@H](N)Cc2ccccc2)o1 | 25.1µM* | 20µM*
Cc1ccccc1NS(=O)(=O)c1cc(C(=O)Nc2cccc([N+](=O)[O-])c2)ccc1C | 10.8% | -6.0%
CCNc1ncc2nc(-c3ccccc3)c(=O)n(CCOC)c2n1 | 23.3% | -24.1%
CCc1ccc(NC(=O)CSc2nc(C)c(C(=O)Nc3ccccc3)c(-c3ccc(OC)c(OC)c3)c2C#N)cc1 | -21.0% | -2.9%
COc1cc(OC)c(OC)cc1/C=C/C(=O)c1ccc(NS(=O)(=O)c2ccc(C)cc2)cc1 | 20µM* | -4.0%
C[N+](=O)[O-] | 5.5% | 5.6%
O=C(Nc1ccc(Cl)cc1)N1CCC(CN2CCCCCC2)CC1 | ? | -16.5%
Cc1c(C(=O)NC2CCCCC2)sc2nc3ccc(N)cc3n12 | ? | -6.1%
COc1ccc(OC)c(CCNC(=O)c2ccc3c(c2)c(C)c(C)n3Cc2ccccc2)c1 | ? | -0.4%
COC(=O)c1cc2oc3ccccc3c2n1Cc1cc(C)ccc1C | 5.3% | -0.2%
O=C(Nc1nnc(C2CC2)o1)c1ccc(S(=O)(=O)N2CCCc3ccccc32)cc1 | 23.4% | -4.5%
CC1CCc2c(sc(NC(=O)COc3ccccc3C(C)(C)C)c2C#N)C1 (configuration not stated) | -7.7% | -0.9%
CC(=O)OCN(C#N)c1nc(N(C)C)nc(N(C)C)n1 | -5.0% | -6.7%
Cc1ccc2c(c1)c(=O)c(C(=O)c1ccc3c(c1)OCO3)cn2Cc1ccc(Cl)cc1 | ? | -1.2%
COC(=O)c1ccc(C(NC(=O)OCc2ccccc2)/C(I)=C/[C@@H](C)C(=O)Nc2ccccc2)cc1 (some centres not stated) | -13.5% | -4.5%
SMILES | Cruzain inh noDet | Cruzain inh Det
COc1ccc2[nH]cc(CCNc3ncnc4ccc(-c5ccc6c(c5)OCO6)cc34)c2c1 | 31.6µM* | -0.3%
COc1ccccc1NC(=O)C(=O)NCC(c1cccnc1)N1CCc2ccccc2C1 (configuration not stated) | -11.7% | 0.3%
O.O.O.O.O.O.O.O=S(=O)([O-])[O-].[Co+2] | -4.9% | 2.5%
COC(=O)c1ccccc1NC(=O)c1ccc(COc2cccc3ccccc23)o1 | 15.8µM* | -1.4%
CCOc1ccc2oc(=O)cc(CN3CCN(C(=O)c4ccc(Cl)cc4)CC3)c2c1 | 4.6% | -4.5%
Cc1ccc(CNC(=O)Cn2nc(C)n3cccc3c2=O)cc1 | -0.6% | -4.1%
COc1cc(/C=c2\sc3nc(-c4ccncc4)nn3c2=O)ccc1OC(C)=O | ? | -0.9%
CCOc1ccc(NC(=O)c2c(Nc3ccc(OC)cc3OC)sc(C(=O)c3ccc(Cl)cc3)c2N)cc1 | ? | 0.5%
COc1cccc(-c2cc(C(=O)Nc3ccc(Br)c(C)c3)[nH]n2)c1 | 12.6µM* | -1.2%
COc1ccc(/C=C(/CC(=O)Nc2ccccc2)c2nc3ccccc3s2)cc1 | ? | -6.5%
O=C1C=CC(=O)c2c1ccc1c2ccc2ccccc21 | -14.0% | -10.6%
Cc1ccc(S(=O)(=O)c2nnn3c2nc(N2CCOCC2)c2sccc23)cc1C | ? | -7.7%
O=C(Nc1ccc(Cl)c(C(F)(F)F)c1)c1ccc2c(c1)CCN2S(=O)(=O)c1ccccc1 | 25.1µM* | -0.2%
C[C@@](Cc1ccccc1)(NC(=O)CN)c1ccccc1 | 5.4% | 3.5%
COc1cc2c(cc1NC(=O)COc1cc(C)ccc1C)oc1ccccc12 | 1.1% | 0.5%

Screening results from PubChem.
